Bioassay records: PubChem, ICCB-Longwood Screening Facility, Harvard Medical School
Sa growth 42C – inhibitors of Staphylococcus aureus growth at 42 °C | S. aureus RN4220 growth, OD600, 20 h; hits give low values | relative growth, % (test concentration not listed) | 170,000 tested, 0.53% active | AID 720641;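 active = relative growth at most 50% at the other temperature and 20+ points below 30 °C, or under 10% at both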
S aureus helic – blocks Staphylococcus aureus DNA helicase; inhibition, % (test concentration not listed); AID 485395; purified S. aureus helicase, fluorescence unwinding assay; 120,000 tested, 0.05% active; in the data active = inhibition above about 25%, passing the limit was not always enough
Large screens that a line does not name were inactive; ! = a repeat was not active. Shown is part of a subset that was picked to be rich in hits.

CC1=CCC2(CC1)COC(C(C)C)OC2 (stereo not given)	none
Oc1ccccc1C1CC(c2cccc(Br)c2)=NC(c2ccc(Br)cc2)N1 (stereo not given)	none
NC(=S)Nn1c(CCC(=O)O)ccc1-c1cccs1	none
CCS(=O)(=O)c1ncc(Cl)c(C(=O)Nc2ccc(S(=O)(=O)N(C)c3ccccc3)cc2)n1	none (no result: S aureus helic)
CNC(=O)Sc1ccccc1Cl	Sa growth 42C -0.6 (no result: S aureus helic)
Clc1ccccc1C(c1ccccc1)(c1ccccc1)n1ccnc1	Sa growth 42C 0.2 (no result: S aureus helic)
O=c1cc(C(F)(F)F)[nH]c2c(OC(F)(F)F)cccc12	Sa growth 42C 3.4 (no result: S aureus helic)
Cc1nnc(Nc2c(C)n(C)n(-c3ccccc3)c2=O)[nH]c1=O	none
COc1cccc(CNc2ccc3c(c2)ncn3C2CCCCC2)c1	Sa growth 42C 0.1
N#Cc1ccc(COC(=O)Cn2ccc(=O)[nH]c2=O)cc1	none
CC(=O)NCc1ccc(-c2csc(NC(=O)c3cnn(-c4ccccc4)n3)n2)cc1	none
Cc1nn(-c2ccc3nnc(C)n3n2)c(C)c1CCC(=O)O	none
CCOC(=O)CCC(=O)O[C@H]1[C@H](O[C@@H]2[C@@H](C)[C@H](O[C@H]3C[C@@](C)(OC)[C@@H](O)[C@H](C)O3)[C@@H](C)C(=O)O[C@H](CC)[C@@](C)(O)[C@H](O)[C@@H](C)C(=O)[C@H](C)C[C@@]2(C)O)O[C@H](C)C[C@@H]1N(C)C	Sa growth 42C -0.8 (no result: S aureus helic)
Cc1noc(C)c1NC(=O)Nc1cc(C(F)(F)F)cc(C(F)(F)F)c1	Sa growth 42C 5.2
CCOc1ccc(OCCCCn2ccnc2)cc1	none
Cc1cc(C)n(-c2ccccc2)n1	none
N#Cc1ccc(CSc2n[nH]c(=O)n2CCc2ccccc2)cc1	none
Cc1c(OCc2ccc(C(=O)O)o2)ccc2c(-c3ccccc3)cc(=O)oc12	none
C[n+]1ccc(/C=C/c2ccc(N3CCCC3)o2)cc1	S aureus helic 57
CCCc1cc(=O)[nH]c(SCC(=O)N(CC(C)C)C2CCS(=O)(=O)C2)n1 (stereo not given)	none
O=C(c1ccc(N2CCOCC2)nc1)N1CCCCCC1	none (no result: S aureus helic)
CCN(CC)CC#Cc1cccc(C)c1	none
CC[C@H]1OC(=O)[C@H](C)C(=O)[C@H](C)[C@@H](O[C@@H]2O[C@H](C)C[C@H](N(C)C)[C@H]2O)[C@](C)(OC)C[C@@H](C)C(=O)[C@H](C)[C@@H]2N(CCCCn3cnc(-c4cccnc4)c3)C(=O)O[C@@]21C	none (no result: S aureus helic)
CC1C/C(=N/Nc2nc3ccccc3[nH]2)CC(C)(C)C1 (stereo not given)	none
Cc1cc(C)n(-c2ncc(S(=O)(=O)C(C)(C)C)c(N)n2)n1	none
COc1ccc(N2CC(NC(=O)Cc3cccs3)CC2=O)cc1 (stereo not given)	none (no result: S aureus helic)
CO/N=C(\C(=O)O)c1csc(N)n1	none
CC[C@H]1OC(=O)[C@H](C)[C@@H](O[C@H]2C[C@@](C)(OC)[C@@H](O)[C@H](C)O2)[C@H](C)[C@@H](O[C@@H]2O[C@H](C)C[C@H](N(C)C)[C@H]2O)[C@](C)(O)C[C@@H](C)C(=O)[C@H](C)[C@@H](O)[C@]1(C)O	Sa growth 42C -0.9 (no result: S aureus helic)
Nc1nc2ccccc2n1Cc1ccccc1F	none
OC/C=C/c1ccc(O)cc1	none
CC(=O)Nc1ccc2c(c1)OCO2	none
Cc1cc(C)c(C(N)=O)c(N2CCN(c3ccccc3)CC2)n1	none
O=C1C(=Cc2cccnc2)C(=O)c2ccccc21	none
CN1/C(=C\C(=O)CSCCO)C(C)(C)c2ccccc21	Sa growth 42C -0.5
CN(Cc1ccccc1)S(=O)(=O)c1ccc(NC(=O)c2nc(S(C)(=O)=O)ncc2Cl)cc1	Sa growth 42C 6.2
CCn1cc(C(=O)NCC(C)C)c(=O)c2cc(F)c(N3CCN(C(=O)c4ccco4)CC3)cc21	none
Cn1c2ccccc2c2cnn(CC(=O)NCCc3ccccc3)c(=O)c21	none
CCc1cc(-c2ccccc2)nc2ccccc12	none (no result: Sa growth 42C)
Cc1cc(C)n(-c2ncnc3scc(-c4ccccc4)c23)n1	none
Cc1cccc(OCC(=O)O)c1C	none
O=C(Nc1nnc(C2CC2)o1)c1ccc(S(=O)(=O)N2CCCCC2)cc1	none
C[N+]1(CC(=O)OCCCC2CCCCC2)CCCCC1	none
Clc1ccc(/C=N/c2ccccn2)cc1	Sa growth 42C 1.3
CC(C)CCNC(=O)CN1CCOc2ccccc21	none
O=C(O)CC1Oc2ccccc2NC1=O (stereo not given)	none
O=C1/C(=C/c2cccnc2)c2ccccc2N1c1ccccc1	Sa growth 42C 8.4
CN(Cc1nc(-c2ccccc2)no1)C(=O)NC1CCCCC1	none
CCc1ccc(C(=O)CN2C(=O)CN(C)C2=O)cc1	none
CC(=O)Nc1sc2c(c1C#N)CCC2	none
COC(=O)c1ccc(C(c2cc3c(cc2O)OCO3)N2CCN(c3ccccc3)CC2)cc1 (stereo not given)	Sa growth 42C -0.2
O=S(c1c(F)c(F)c(F)c(F)c1F)c1c(F)c(F)c(F)c(F)c1F	Sa growth 42C 0.7
O=C(O)CCC(=O)OC[C@@H](NC(=O)C(Cl)Cl)[C@H](O)c1ccc([N+](=O)[O-])cc1	none (no result: S aureus helic)
CCNC(=O)c1ccc(-n2c(C)ccc2C)cc1	S aureus helic 29
CN(CC(=O)N1CCc2ccccc21)C1CCS(=O)(=O)C1 (stereo not given)	none
Cc1c2oc3c(C)ccc(C(=O)N[C@@H]4C(=O)N[C@H](C(C)C)C(=O)N5CCC[C@H]5C(=O)N(C)CC(=O)N(C)[C@@H](C(C)C)C(=O)O[C@@H]4C)c3nc-2c(C(=O)N[C@@H]2C(=O)N[C@H](C(C)C)C(=O)N3CCC[C@H]3C(=O)N(C)CC(=O)N(C)[C@@H](C(C)C)C(=O)O[C@@H]2C)c(N)c1=O	Sa growth 42C -0.6 (no result: S aureus helic)
O=C(Cc1ccc(S(=O)(=O)N2CCCCC2)s1)OCC(=O)c1ccccc1	none
CC1=C/C(=N/Nc2nc3ccccc3[nH]2)CC(C)(C)C1	Sa growth 42C -0.4
COC(=O)c1c(N2C(=O)C3CC(C)=C(C)CC3C2=O)sc(C)c1C (stereo not given)	none (no result: Sa growth 42C)
O=C(NCC(c1ccc2c(c1)OCO2)N1CCN(c2ccccc2)CC1)c1ccc(F)c(F)c1 (stereo not given)	none (no result: S aureus helic)
COc1ccc(S(=O)(=O)N2CCOCC2)cc1-c1nnc2c3ccccc3c(C)nn12	none
Cc1ccnc(SCC(=O)/C=C2\N(C)c3ccccc3C2(C)C)n1	none
CC(C)N(Cc1ccccc1)C(=O)c1cccs1	none (no result: S aureus helic)
c1cncc(-c2nc(NCCSCc3ccco3)c3ccccc3n2)c1	Sa growth 42C 5.9
O=C(Cc1ccc(S(=O)(=O)N2CCCCC2)s1)OCc1csc(Nc2ccccc2)n1	none
Cc1ccn2c(NS(=O)(=O)c3ccc4c(c3)OCCO4)c(-c3cccs3)nc2c1	none
COc1ccc2cc3cc(C(=O)Nc4ccc(Oc5ccccc5)cc4)oc3nc2c1	none
Cc1ccc2c(c1)c1c3n2CCN=C3CCC1	none
CC1SC(=N)N(c2ncc(Cc3ccccc3Cl)s2)C1=O (stereo not given)	Sa growth 42C -1.0
Cc1nnc(NC(=O)c2ccc(S(=O)(=O)N(CC(C)C)CC(C)C)cc2)o1	Sa growth 42C 0.2
COc1cccc2c(=O)cc(C)[nH]c12	none
CC(=O)N1CCN(c2ccc(Oc3ccnc4cc(Cl)ccc34)cc2)CC1	none
CCn1cc(C(=O)O)c(=O)c2cc(F)c(N3CCN(C)CC3)cc21	Sa growth 42C -0.9
O=C(COC(=O)/C=C\c1ccco1)Nc1ccc(OC(F)(F)F)cc1	none
Cc1cc(N)c(O)cc1C	none
Cc1ccc(C)c(-c2nnc(NC(=O)c3ccccc3S(C)(=O)=O)o2)c1	Sa growth 42C 2.0
CCc1nc(SC)ncc1C(=O)NCCN1CCN(c2cccc(Cl)c2)CC1	none
C[N+]1(CC(=O)OC2CCCCCCCCCCC2)CCCC1	Sa growth 42C 19.9
CCc1c(C)sc2c1CCN(Cc1cccc(OC)c1)C2c1ccccc1 (stereo not given)	Sa growth 42C -1.1 (no result: S aureus helic)
Cc1[nH][nH]c(=O)c1C=Nc1ccc(O)c(C(=O)O)c1	none
CCOC(=O)N1CCN(CCC(=O)c2ccc(OC)cc2)CC1	none
Cc1cc(N=NC(=O)c2ccccc2)ccc1O	Sa growth 42C 0.6
CC[C@@]1(C)N[C@H](C(=O)O)CS1	none
O=C(Oc1cccc2cccnc12)c1cccc(F)c1	Sa growth 42C 1.6
CC(C)Oc1cccc(C(=O)NCC2CCCO2)c1 (stereo not given)	none
